In the library only some 1.9% were active in any assay of this set; here they are far more common.
sEH act – activators of human soluble epoxide hydrolase; purified human sEH enzymatic activity, activator screen; activation, % at 2 µM; hit rate 0.04% among 91,000; AID 717; in the data active = activation above about 37%
Target sequence (P34913 whole entry, looked up): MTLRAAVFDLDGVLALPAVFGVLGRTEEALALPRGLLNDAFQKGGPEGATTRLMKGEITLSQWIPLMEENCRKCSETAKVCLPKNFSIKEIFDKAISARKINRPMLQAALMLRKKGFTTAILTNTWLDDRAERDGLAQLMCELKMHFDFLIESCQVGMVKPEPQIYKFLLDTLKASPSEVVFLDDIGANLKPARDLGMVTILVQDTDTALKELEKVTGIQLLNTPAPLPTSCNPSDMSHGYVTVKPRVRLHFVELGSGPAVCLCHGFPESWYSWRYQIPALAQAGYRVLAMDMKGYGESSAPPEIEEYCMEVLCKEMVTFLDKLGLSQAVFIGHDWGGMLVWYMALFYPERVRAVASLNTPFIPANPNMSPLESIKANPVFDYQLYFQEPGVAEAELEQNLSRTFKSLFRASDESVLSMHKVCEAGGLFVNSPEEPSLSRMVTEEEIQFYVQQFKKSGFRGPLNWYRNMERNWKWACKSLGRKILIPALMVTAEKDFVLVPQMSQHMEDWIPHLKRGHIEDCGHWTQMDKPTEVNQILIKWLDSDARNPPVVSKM
sdo1 growth – restores growth of sdo1-depleted yeast. z-score at 10 µM. hit rate 0.21% among 140,000. S. cerevisiae sdo1-depleted JHY4D growth rescue, OD600 30 h; stronger effect = higher value; pdr5 snq2 efflux-pump mutant strain. AID 817;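 active = z-score above 3 at both the 24 hr and the 30 hr optical density reads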
sEH inhibitor – soluble epoxide hydrolase (human) inhibition; hit rate 0.34% among 91,000; P34913; inhibition, % at 2 µM; recombinant human sEH enzymatic activity assay; in the data active = inhibition above about 80%
Measles CPE – protection of cells from measles virus. protection (pct of control), % at 4 µM. Measles virus-infected cells, CPE protection, absorbance. hit rate 1.5% among 140,000; in the data active = protection mostly above about 24%, no sharp cut-off; inactive = mostly below about 26%
Large screens that a line does not name were inactive.

O=c1c2ccccc2nnn1Cc1ccccn1	Measles CPE 63
COc1ccc(S(=O)(=O)N(C)CC(=O)N2CCCCCC2)cc1OC	none
CCCNc1nc(N2CCOCC2)nc(N2CCOCC2)n1	none
O=CNc1ccc(S(=O)(=O)NCc2ccccc2)cc1	sEH act 39
O=C(CCN1C(=O)c2ccccc2S1(=O)=O)Nc1nc2c(s1)CCCC2	Measles CPE 24
COc1ccnc(Oc2ccc(C)cc2)c1C#N	Measles CPE 67
O=C(c1ccco1)N1CCN(CCCCOc2cccc3ccccc23)CC1	Measles CPE 27 (no result: sEH act, sEH inhibitor)
Cc1nc(S(=O)(=O)NC2CCCCC2)c(C#N)c(C)c1Cl	none
CCCCNC(=O)C1C2C=CC(C2)C1C(=O)O (configuration not stated)	Measles CPE 38 (no result: sEH act, sEH inhibitor)
O=C(O)C1C2C=CC(C2)C1C(=O)NCCCN1CCOCC1 (configuration not stated)	none
COc1cccc(C(=O)NNC(=S)NC2CCCCC2)c1	Measles CPE 25 (no result: sEH act, sEH inhibitor)
O=C(CN1CCN(c2ccccc2)CC1)N1N=CCC1c1ccccc1 (configuration not stated)	none
Oc1ccc(NCc2ccccc2OCc2ccccc2)cc1	Measles CPE 41 (no result: sEH act, sEH inhibitor)
CC(=O)C1C(c2ccc(Br)cc2)C2C(C)=NN=C2CC1(C)O (configuration not stated)	none (no result: sEH act, sEH inhibitor)
O=C(Nc1ccccc1Cl)C1CCCN(S(=O)(=O)c2ccc(F)cc2)C1 (configuration not stated)	none
COc1ccc2c(c1)SCCC2=O	Measles CPE 34
CCN1C(=O)S/C(=C/c2cn(C)c3ccccc23)C1=O	none (no result: sEH act, sEH inhibitor)
Cc1c(/C=N\NC(=O)c2csc3ccccc23)cnn1C	none
CN(C)C(=O)CSc1nc(-c2ccccc2)nc2c1CCCC2	none
COc1ccc(C(=O)NNC(=S)NC2CCCCC2)cc1OC	none
C=CCN1C(c2cccc(C(F)(F)F)c2)=CS/C1=C(/C#N)c1nnc(N2CCOCC2)n1-c1ccccc1	none (no result: sEH act, sEH inhibitor)
O=C(Cn1cnc2c(oc3ccccc32)c1=O)NCC1CCCO1 (configuration not stated)	Measles CPE 27
Cc1ccc2c(C)c(C(=O)Nc3c(C)n(C)n(-c4ccccc4)c3=O)oc2c1C	none (no result: sEH act, sEH inhibitor)
CCOC(=O)CN(c1ccccn1)S(=O)(=O)c1ccccc1	Measles CPE 35
CC(C)C(C(=O)Nc1sc2c(c1C#N)CCCCC2)N1C(=O)c2ccccc2C1=O (configuration not stated)	Measles CPE 56
Cc1ccc(NC2=Nc3ccccc3CC2)cc1	none
CCCCOC(=O)C1[C@H]2C(=O)N(Cc3cccs3)C[C@]23C=C[C@H]1O3 (some centres not stated)	none
O=C(Nc1nc(-c2ccccc2)ns1)c1cccs1	Measles CPE 33 (no result: sEH act, sEH inhibitor)
Cc1ccc2[nH]c(=O)c(C(c3nnnn3C3CCCC3)N3CCCc4ccccc43)cc2c1 (configuration not stated)	none
CCOc1ccccc1NC(=O)NC1CCN(CC(=O)Nc2ccc3c(c2)OCCO3)CC1	none
COc1ccc(C(=O)NCC(=O)OCC(=O)c2cc(OC)c(OC)c(OC)c2)cc1OC	Measles CPE 44 (no result: sEH act, sEH inhibitor)
CC(C)OC(=O)c1ccc(Cn2nnc3ccccc3c2=O)cc1	Measles CPE 39
COc1ccc(C2C3=C(CCCC3=O)Nc3nc(SCc4ccc(C(=O)O)cc4)nn32)cc1OC (configuration not stated)	Measles CPE 31
CCCOC(=O)Nc1ccc(S(=O)(=O)Nn2cnnc2)cc1	none (no result: sEH act, sEH inhibitor)
CC1CC(c2ccccc2)n2nc(N3C(=O)c4ccccc4C3=O)nc2N1 (configuration not stated)	Measles CPE 27
CC1CCN(C(=O)c2scc3c2OCCO3)CC1	none
O=[N+]([O-])c1cc(Oc2cccnc2)cc([N+](=O)[O-])c1	Measles CPE 55 (no result: sEH act, sEH inhibitor)
CCOC(=O)C1(CCSC)NC(c2ccco2)C2C(=O)N(CC)C(=O)C21 (configuration not stated)	none (no result: sEH act, sEH inhibitor)
O=S(=O)(NC1CC1)c1ccc(S(=O)(=O)N2CCc3ccccc32)cc1	Measles CPE 44
CCN1C=CC(=C2C(=O)c3ccccc3C2=O)C=C1	Measles CPE 40
O=C(CCCCCN1C(=O)c2ccccc2C1=O)Nc1ccc2c(c1)OCCO2	none
CSC1=NC(C)(C)CC2(C)Nc3ccccc3N12 (configuration not stated)	Measles CPE 18 (no result: sEH act, sEH inhibitor)
COc1nc(NS(=O)(=O)c2ccc(C)cc2)nc(C)c1Cl	none
C/C(=N/OCO/N=C(/C)c1ccc(F)cc1)c1ccc(F)cc1	Measles CPE 29 (no result: sEH act, sEH inhibitor)
O=[N+]([O-])c1cc(/C=N/n2c(-c3cccnc3)n[nH]c2=S)ccc1Cl	Measles CPE 29 (no result: sEH act, sEH inhibitor)
Cc1ccc(O)c(-c2cc(C(=O)NCc3ccc4c(c3)OCO4)[nH]n2)c1	Measles CPE 29 (no result: sEH act, sEH inhibitor)
C=CCOc1nc(-c2ccncc2)nc2ccccc12	Measles CPE 30
O=C(N/N=C/c1cccc(O)c1)c1csc2ccccc12	sEH inhibitor 84
O=C(CSC(=S)N1CCOCC1)N1N=CCC1c1ccccc1 (configuration not stated)	Measles CPE 35
Cn1c(=O)n(Cc2ccccc2)c(=O)c2c1nc1n2CCCN1Cc1ccccc1	none
O=C(/C=C/c1cccs1)Nc1cccc(NC(=O)/C=C/c2cccs2)n1	Measles CPE 90 (no result: sEH act, sEH inhibitor)
CCCCOc1ccccc1C(=O)NCC(=O)O	none (no result: sEH act, sEH inhibitor)
O=C(NCc1cccs1)C1CCC(CNS(=O)(=O)c2cccc3nsnc23)CC1 (configuration not stated)	none
CCOc1ccc(/C=N/NC(=O)c2csc(C)c2C)c(OCC)c1	none (no result: sEH act, sEH inhibitor)
CCCCOc1cccc(/C=N/NC(=O)c2csc(C)c2C)c1	sEH inhibitor 82
O=C(NC(=S)Nc1ccc(S(=O)(=O)Nc2nccs2)cc1)c1ccccc1	none (no result: sEH act, sEH inhibitor)
CCOC(=O)N1CCC(NC(=O)C2CCN(S(=O)(=O)c3cnc[nH]3)CC2)CC1	none (no result: sEH act, sEH inhibitor)
COC(=O)CCC(=O)COc1ccccc1C#N	Measles CPE 41
Cc1cc(/C=N/O)c(C)n1-c1ccccc1	none (no result: sEH act, sEH inhibitor)
CCOc1cc(C(c2c(C)[nH][nH]c2=O)c2c(C)[nH][nH]c2=O)ccc1OCc1ccc([N+](=O)[O-])cc1	none
CCc1cccc(CC)c1-n1c(SCn2nnc3ccccc3c2=O)nnc1-c1cccnc1	none
CSc1nc(NCC(C)C)nc(N2CCOCC2)n1	Measles CPE 36
C#CCOc1ccccc1CNc1ccccc1	none (no result: sEH act, sEH inhibitor)
O=C(Nc1ccc(Cl)cc1)c1cc(S(=O)(=O)N2CCOCC2)cs1	Measles CPE 78
Cc1cc(C(F)F)n2nc(C(=O)Nc3sc4c(c3C#N)CCC(C)C4)nc2n1 (configuration not stated)	none
C/C(=N/OCO/N=C(\C)c1ccccc1)c1ccccc1	none (no result: sEH act, sEH inhibitor)
CCN1CCN(C(c2nnnn2Cc2ccc3c(c2)OCO3)C(C)C)CC1 (configuration not stated)	Measles CPE 56
CCc1nnc(NC(=O)CN2C(=O)c3ccccc3S2(=O)=O)s1	Measles CPE 40
Cc1ccc(Cn2cc(SCC(=O)Nc3nccs3)c3ccccc32)cc1	none

Screening data as filed in PubChem BioAssay.
